Data taken from PubChem BioAssay (EPA / NIEHS).
Where “and” joins values, the source holds several entries; their conditions need not be identical. Equal entries are not always repeated. Results filed as inconclusive are left out. Some structures have more than one record in an assay (separate samples or runs), and their calls can disagree. Calls of active or inactive are those of the source. How the source made its calls: active means hit-call score of the fitted dose curve at least 0.9, where 1 is the maximum; inconclusive means response in the unintended direction; inactive means score below 0.9.

Key:
[1] = TOX21_p53_BLA_p2_viability: Viability Assessment in the Tox21 HCT-116 p53 Agonism Beta-lactamase Assay, Phase 2 (AID 2283591);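 further: compound exposure lasted 16 h at 37 °C; actives lower the ATP signal meaning cytotoxicity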
Procedure, shortened: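 HCT116 p53-bla cells, 4000/well, dosed after 5 h plating (217-fold dilution of DMSO stocks) and incubated 16 h at 37C. Viability taken as cellular ATP by CellTiter-Glo luminescence after 30 min RT; signal loss marks cytotoxicity.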

[2] = biological target: Cellular tumor antigen p53 (Homo sapiens) (UniProt P04637); experiment: TOX21_p53_BLA_p2_ratio: Tox21 HCT-116 p53 Agonism Beta-lactamase Assay, Ratio, Phase 2 (AID 2283592)
Cellular tumor antigen p53 (Homo sapiens), sequence (P04637 whole entry, looked up): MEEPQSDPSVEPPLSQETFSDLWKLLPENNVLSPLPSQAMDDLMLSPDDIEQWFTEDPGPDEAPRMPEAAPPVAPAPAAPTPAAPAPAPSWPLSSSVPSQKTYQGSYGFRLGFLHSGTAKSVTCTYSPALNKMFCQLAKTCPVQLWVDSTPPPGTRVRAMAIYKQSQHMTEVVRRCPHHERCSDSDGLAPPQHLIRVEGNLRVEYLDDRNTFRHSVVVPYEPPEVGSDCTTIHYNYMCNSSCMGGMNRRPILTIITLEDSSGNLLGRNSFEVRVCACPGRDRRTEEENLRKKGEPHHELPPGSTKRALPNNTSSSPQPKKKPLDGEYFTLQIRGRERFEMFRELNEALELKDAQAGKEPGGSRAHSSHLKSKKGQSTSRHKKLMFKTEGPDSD
Procedure, shortened: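 Ratio endpoint: beta-lactamase cleavage of CCF4-AM, blue (460 nm) over green (530 nm). HCT116 reporter line; 16 h treatment, 37C; substrate 2 h RT.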

[3] = TOX21_p53_BLA_p3_viability: Viability Assessment in the Tox21 HCT-116 p53 Agonism Beta-lactamase Assay, Phase 3 (AID 2283593);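 further: cells exposed to compound for 16 h before reading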
Procedure, shortened: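 HCT116 cells, 4000/well, dosed 5 h after plating by pin transfer (217-fold dilution from DMSO stock) and incubated 16 h at 37C, 5% CO2. Viability read as ATP luminescence with CellTiter-Glo after 30 min at room temperature.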

[4] = biological target: Cellular tumor antigen p53 (Homo sapiens) (UniProt P04637); experiment: TOX21_p53_BLA_p3_ratio: Tox21 HCT-116 p53 Agonism Beta-lactamase Assay, Ratio, Phase 3 (AID 2283596)
Procedure, shortened: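 Cells were seeded at 4000/well, rested 5 h at 37C, then dosed with DMSO compound solutions (217-fold dilution) for 16 h. CCF4-AM substrate was loaded for 2 h at room temperature, and the 460/530 nm emission ratio was fitted for gain of signal versus DMSO.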

[5] = TOX21_p53_BLA_p4_viability: Viability Assessment in the Tox21 HCT-116 p53 Agonism Beta-lactamase Assay, Phase 4 (AID 2283597);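 further: hits lower the luminescence signal meaning cytotoxicity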
Procedure, shortened: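 Cytotoxicity was inferred from loss of CellTiter-Glo luminescence. HCT116 cells had been dosed with compounds after 5 h plating, incubated 16 h at 37C and 5% CO2, and exposed to the CCF4-AM substrate for 2 h.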

[6] = biological target: Cellular tumor antigen p53 (Homo sapiens) (UniProt P04637); experiment: TOX21_p53_BLA_p5_ratio: Tox21 HCT-116 p53 Agonism Beta-lactamase Assay, Ratio, Phase 5 (AID 2283599)
Procedure, shortened: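 HCT-116 p53-bla cells (4000/well) plated 5 h, dosed with compound (217-fold DMSO dilution) for 16 h at 37 C; CCF4-AM substrate 2 h at room temperature. Activity is the 460/530 nm emission ratio (405 nm excitation), fitted in gain-of-signal direction versus DMSO.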

[7] = TOX21_p53_BLA_p5_viability: Viability Assessment in the Tox21 HCT-116 p53 Agonism Beta-lactamase Assay, Phase 5 (AID 2283600)
Procedure, shortened: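 Luciferase-coupled ATP quantitation of cells treated for 16 h (37C, 5% CO2) with test chemicals delivered in DMSO via a 217-fold dilution; 4000 cells/well; reagent incubated 30 min at room temperature before luminescence reading.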

[8] = Tanguay_ZF_120hpf_MORT_legacy: (Legacy) Oregon State University Tanguay Lab 120 Hour Post-fertilization zebrafish Assay for Mortality (AID 2283633)
Procedure, shortened: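 Dechorionated Tropical 5D wild-type zebrafish embryos, one per well from 6 hpf, were statically exposed at 28C in the dark until 120 hpf (0.64% DMSO final). Mortality was scored as present/absent by brightfield microscopy, fitted positively versus DMSO.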

[9] = Tanguay_ZF_120hpf_AXIS_legacy: (Legacy) Oregon State University Tanguay Lab 120 Hour Post-fertilization zebrafish Assay for Body Axis Malformation (AID 2283635)
Procedure, shortened: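 Tropical 5D wild-type zebrafish embryos, dechorionated with pronase at 4 hpf, were placed singly in wells at 6 hpf and exposed statically to test chemical (0.64% DMSO final) at 28C until 120 hpf, then scored by brightfield for body axis defects.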

[10] = Tanguay_ZF_120hpf_EYE_legacy: (Legacy) Oregon State University Tanguay Lab 120 Hour Post-fertilization zebrafish Assay for Eye Malformation (AID 2283636);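 further: binary presence or absence of eye malformation scored by brightfield in 120 hpf larvae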
Procedure, shortened: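 5D wild-type embryos, pronase-dechorionated at 4 hpf; static exposure 6–120 hpf, 28C, dark; DMSO 0.64% final; 5uM trimethyltin chloride positive control. Binary eye-defect scoring at 120 hpf; dead embryos not scored.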

[11] = Tanguay_ZF_120hpf_SNOU_legacy: (Legacy) Oregon State University Tanguay Lab 120 Hour Post-fertilization zebrafish Assay for Snout Malformation (AID 2283637)
Procedure, shortened: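 Binary brightfield scoring of snout malformation at 120 hpf. Dechorionated 5D wild-type embryos, one per well, static exposure from 6 hpf at 28C, sealed and dark; final DMSO 0.64% (vol/vol), DMSO as baseline; 5uM trimethyltin chloride positive control.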

[12] = Tanguay_ZF_120hpf_JAW_legacy: (Legacy) Oregon State University Tanguay Lab 120 Hour Post-fertilization zebrafish Assay for Jaw Malformation (AID 2283638)
Procedure, shortened: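 Tropical 5D wild-type embryos, dechorionated with pronase at 4 hpf, were placed singly per well at 6 hpf and statically exposed at 28C until 120 hpf (0.64% DMSO final). Jaw malformation scored as present/absent by brightfield microscopy at 120 hpf, analyzed relative to DMSO.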

[13] = Tanguay_ZF_120hpf_OTIC_legacy: (Legacy) Oregon State University Tanguay Lab 120 Hour Post-fertilization zebrafish Assay for Otic Vesicle Malformation (AID 2283639)
Procedure, shortened: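 Wild-type zebrafish larvae, whole-embryo exposure from early stage to 120 hpf at 28C. Binary brightfield scoring of otic vesicle morphology, fitted in the positive direction against the DMSO baseline.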

[14] = Tanguay_ZF_120hpf_PE_legacy: (Legacy) Oregon State University Tanguay Lab 120 Hour Post-fertilization zebrafish Assay for Pericardial Edema (AID 2283640)
Procedure, shortened: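 Tropical 5D wild-type zebrafish embryos were exposed statically to 120 hpf at 28C, sealed and foil-covered, in 0.64% DMSO final. Pericardial edema was scored present/absent by brightfield microscopy; dead embryos were not scored.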

[15] = Tanguay_ZF_120hpf_BRAI_legacy: (Legacy) Oregon State University Tanguay Lab 120 Hour Post-fertilization zebrafish Assay for Brain Malformation (AID 2283641)
Procedure, shortened: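 Tropical 5D wild-type zebrafish embryos were exposed statically in sealed, foil-covered plates at 28C until 120 hpf, with 0.64% (vol/vol) final DMSO. Brain malformation was scored present/absent by brightfield microscopy, relative to DMSO baseline.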

[16] = Tanguay_ZF_120hpf_SOMI_legacy: (Legacy) Oregon State University Tanguay Lab 120 Hour Post-fertilization zebrafish Assay for Somite Malformation (AID 2283647)
Procedure, shortened: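 Tropical 5D wild-type zebrafish embryos, dechorionated with pronase at 4 hpf, were placed singly at 6 hpf and statically exposed until 120 hpf at 28C in 0.64% DMSO. Somite malformation was scored present/absent by brightfield microscopy versus DMSO.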

[17] = Tanguay_ZF_120hpf_CFIN_legacy: (Legacy) Oregon State University Tanguay Lab 120 Hour Post-fertilization zebrafish Assay for Caudal Fin Malformation (AID 2283649)
Procedure, shortened: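 Tropical 5D wild-type embryos, dechorionated with pronase at 4 hpf, were placed singly in wells at 6 hpf and statically exposed to compound at 28C until 120 hpf (0.64% DMSO). Caudal fin malformation was scored present/absent by brightfield microscopy.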

[18] = Tanguay_ZF_120hpf_PIG_legacy: (Legacy) Oregon State University Tanguay Lab 120 Hour Post-fertilization zebrafish Assay for Pigmentation Malformation (AID 2283650)
Procedure, shortened: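 Brightfield scoring of pigmentation malformation at 120 hpf, recorded as binary present/absent per larva. Exposure: dechorionated 5D wild-type embryos, one per well, static from 6 hpf at 28C, final DMSO 0.64% (vol/vol). Dead embryos not scored.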

[19] = Tanguay_ZF_120hpf_PFIN_legacy: (Legacy) Oregon State University Tanguay Lab 120 Hour Post-fertilization zebrafish Assay for Pectoral Fin Malformation (AID 2283648);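 further: each larva judged yes or no for fin defect by brightfield with dead larvae skipped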
Procedure, shortened: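 Binary pectoral fin malformation call at 120 hpf by brightfield microscopy; 5D wild-type zebrafish, chorion removed at 4 hpf, one embryo per well from 6 hpf, static exposure at 28C; DMSO (0.64% final) as baseline.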

[20] = biological target: Cellular tumor antigen p53 (Homo sapiens) (UniProt P04637); experiment: TOX21_p53_BLA_p4_ratio: Tox21 HCT-116 p53 Agonism Beta-lactamase Assay, Ratio, Phase 4 (AID 2283601)
Procedure, shortened: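 HCT-116 p53 beta-lactamase reporter cells (4000/well) preincubated 5 h, then compound (217-fold dilution of DMSO stock) for 16 h at 37C. CCF4-AM substrate added 2 h at room temperature; 460/530 nm emission ratio fitted upward versus DMSO.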

Measured: AC50

ClC1=C(Cl)C2(Cl)C3C(Cl)C(Cl)CC3C1(Cl)C2(Cl)Cl (stereo unspecified)
active: [1] 50.8 µM and 46 µM | [2] 61.5 µM and 80.2 µM | [3] 55.6 µM | [4] 86.1 µM | [5] 64.1 µM | [6] 86.4 µM | [7] 46.1 µM
inactive: [3] | [4] | [5] | [6] | [7] | [8] | [9] | [10] | [11] | [12] | [13] | [14] | [15] | [16] | [17] | [18]

C/C(=N\NC(=O)Nc1cc(F)cc(F)c1)c1ncccc1C(=O)O
inactive: [1] | [2] | [3] | [4] | [7]

O=C(CBr)OCc1ccccc1
inactive: [1] | [2] | [4] | [7]

c1cc2c3c(cccc3c1)CC2
not listed: [2] | [3] | [20]
inactive: all other assays above

CC1=C(C(=O)Nc2ccccc2)S(=O)(=O)CCO1
active: [2] 22.1 µM | [6] 15.8 µM | [20] 21 µM
inactive: [1] | [5] | [7]

Cc1ccc([N+](=O)[O-])cc1C
inactive: [8] | [9] | [10] | [11] | [12] | [13] | [14] | [15] | [19] | [18]

CN(C)C(=O)Cl
inactive: [8] | [10] | [11] | [12] | [13] | [14] | [15] | [17] | [18]

CNC(=O)Oc1ccc(N(C)C)c(C)c1
inactive: [2] | [4] | [6] | [7]

CCOP(=S)(Oc1ccc([N+](=O)[O-])cc1)c1ccccc1 (stereo unspecified)
inactive: [8] | [9] | [10] | [11] | [12] | [13] | [14] | [15] | [16] | [19] | [17]

O=C(O)C1C(C(=O)O)C2(Cl)C(Cl)=C(Cl)C1(Cl)C2(Cl)Cl (stereo unspecified)
not listed: [3] | [5] | [20]
inactive: all other assays above

CC(Cc1ccc(OCC(=O)O)cc1)NCC(O)c1csc(C(F)(F)F)n1 (stereo unspecified)
not listed: [1] | [3] | [5] | [7] | [20]
inactive: all other assays above

c1ccc(OP(Oc2ccccc2)Oc2ccccc2)cc1
not listed: [1] | [3] | [7] | [20]
inactive: all other assays above

CCN(CC)C1CCCCC1
inactive: [2] | [3] | [4] | [6] | [7]

CCCCCCCc1ccc(O)cc1
inactive: [8] | [9] | [10] | [11] | [12] | [14] | [15] | [16] | [19] | [18]

Cc1ccc(N)cc1N
not listed: [1] | [5] | [12] | [17] | [19] | [20]
inactive: all other assays above

O=C(O)C(Cl)Cl
not listed: [1] | [2] | [3] | [4] | [5] | [6] | [7] | [20]
inactive: all other assays above

ClC(Cl)c1ccccc1
inactive: [8] | [9] | [10] | [11] | [12] | [13] | [14] | [19] | [17] | [18]

OCC1CO1 (stereo unspecified)
not listed: [1] | [20]
inactive: all other assays above
